Source: the supplement of paper PMC12067926

Key:
Test in all cases: relative growth (AUC of 72 h growth curve relative to DMSO control, dAUC) (ratio); higher = more growth (less inhibition), active = hit call of the paper
Conditions in all cases: 20 µM;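 active = growth AUC significantly below the DMSO wells by Dunnett test; inactive = the rest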
[1] = test system: Aeromonas 1 (Aeromonas sp. AE235)
In short: (§1)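 Cultures grown to carrying capacity in Luria–Bertani medium, drawn from Icelandic stream sediment and Silwood Park soil isolates and whole sediment communities, were diluted 1:100 into 96-well plates with each chemical at 20 µM (1% DMSO) and read at A600 hourly for 72 h. The spline-integrated area under the growth curve, divided by the mean of the DMSO controls, is reported as relative growth (dAUC). Values are means of three biological replicates.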

[2] = test system: Aeromonas 2 (Aeromonas sobria)
In short: as §1

[3] = test system: Aeromonas 3 (Aeromonas popoffii)
In short: as §1

[4] = test system: Argrobacterium 1 (Agrobacterium sp.)
In short: as §1

[5] = test system: Arthrobacter 1 (Arthrobacter humicola)
In short: as §1

[6] = test system: Arthrobacter 2 (Arthrobacter humicola)
In short: as §1

[7] = test system: Arthrobacter 3 (Arthrobacter sp.)
In short: as §1

[8] = test system: Community 10
In short: as §1

[9] = test system: Community 4
In short: as §1

[10] = test system: Community 6
In short: as §1

[11] = test system: Community 7
In short: as §1

[12] = test system: Community 8
In short: as §1

[13] = test system: Community 9
In short: as §1

[14] = test system: Flavobacterium 1 (Flavobacterium glaciei)
In short: as §1

[15] = test system: Flavobacterium 2 (Flavobacterium succinicans)
In short: as §1

[16] = test system: Hymenobacter 1 (Hymenobacter glaciei)
In short: as §1

[17] = test system: Microbacterium 1 (Microbacterium arborescens)
In short: as §1

[18] = test system: Neobacillus 1 (Neobacillus soli)
In short: as §1

[19] = test system: Oryzobacter 1 (Oryzobacter terrae)
In short: as §1

[20] = test system: Paenibacillus 1 (Paenibacillus castaneae)
In short: as §1

Measured: relative growth

C[C@@H]1[C@@H](c2ccc(Cl)cc2)SC(=O)N1C(=O)NC1CCCCC1
inactive: [1] 1.02 | [2] 1.02 | [3] 1.01 | [4] 1.04 | [5] 0.906 | [6] 0.925 | [7] 1.02 | [8] 1.03 | [9] 0.946 | [10] 1.02 | [11] 1.05 | [12] 1.05 | [13] 1.05 | [14] 0.937 | [15] 1.02 | [16] 1.12 | [17] 1.04 | [18] 1.06 | [19] 0.912 | [20] 1.02

CO/C=C(/C(=O)OC)c1ccccc1Oc1cc(Oc2ccccc2C#N)ncn1
inactive: [1] 0.938 | [2] 0.929 | [3] 0.947 | [4] 1.02 | [5] 0.985 | [6] 1 | [7] 1.08 | [8] 0.868 | [9] 1.1 | [10] 0.903 | [11] 0.834 | [12] 1.03 | [13] 1.04 | [14] 1.09 | [15] 0.99 | [16] 1.03 | [17] 0.975 | [18] 1.01 | [19] 1.13 | [20] 1.01

COC(=O)N(OC)c1ccccc1COc1ccn(-c2ccc(Cl)cc2)n1
inactive: [1] 1.04 | [2] 0.927 | [3] 0.979 | [4] 1.04 | [5] 1.16 | [6] 1.02 | [7] 0.903 | [8] 0.903 | [9] 0.941 | [10] 1.03 | [11] 1.11 | [12] 1.04 | [13] 1.09 | [14] 0.969 | [15] 0.979 | [16] 1.08 | [17] 0.98 | [18] 1.03 | [19] 1.17 | [20] 0.944

CNC(=O)c1cc(C#N)cc(C)c1NC(=O)c1cc(Br)nn1-c1ncccc1Cl
inactive: [1] 0.986 | [2] 0.95 | [3] 1.01 | [4] 1.03 | [5] 1 | [6] 0.967 | [7] 0.99 | [8] 0.859 | [9] 0.903 | [10] 0.946 | [11] 1.05 | [12] 0.986 | [13] 1.02 | [14] 1.02 | [15] 0.975 | [16] 0.978 | [17] 0.993 | [18] 0.957 | [19] 1.06 | [20] 0.915

CC1(C)C(C=C(Cl)Cl)C1C(=O)OC(C#N)c1ccc(F)c(Oc2ccccc2)c1 (centres undefined)
inactive: [1] 0.997 | [2] 1 | [3] 1.07 | [4] 1.03 | [5] 1.19 | [6] 0.879 | [7] 0.946 | [8] 0.911 | [9] 0.954 | [10] 0.928 | [11] 0.868 | [12] 1.06 | [13] 0.995 | [14] 1.02 | [15] 0.998 | [16] 1.03 | [17] 1.04 | [18] 0.981 | [19] 1.14 | [20] 0.826

OC(Cc1ccccc1Cl)(Cn1nc[nH]c1=S)C1(Cl)CC1 (centres undefined)
inactive: [1] 0.97 | [2] 0.986 | [3] 1.03 | [4] 1.01 | [5] 0.952 | [6] 1.04 | [7] 1.07 | [8] 0.945 | [9] 1.01 | [10] 0.982 | [11] 0.968 | [12] 1.03 | [13] 1.02 | [14] 1.09 | [15] 1 | [16] 1.01 | [17] 0.958 | [18] 1.05 | [19] 0.894 | [20] 1.01

CC(C)OC(=O)C(C(=O)OC(C)C)=C1SCCS1
inactive: [1] 0.961 | [2] 0.967 | [3] 0.993 | [4] 1.02 | [5] 1.02 | [6] 0.922 | [7] 0.975 | [8] 0.804 | [9] 0.901 | [10] 0.886 | [11] 1.15 | [12] 1 | [13] 0.964 | [14] 0.993 | [15] 0.947 | [16] 1.09 | [17] 1.02 | [18] 1.01 | [19] 1.12 | [20] 0.965

O=C(Nc1ccc(F)cc1F)c1cccnc1Oc1cccc(C(F)(F)F)c1
inactive: [1] 1.03 | [2] 0.98 | [3] 1.01 | [4] 1.02 | [5] 1.06 | [6] 1 | [7] 1.07 | [8] 0.942 | [9] 1.08 | [10] 0.987 | [11] 1.04 | [12] 0.97 | [13] 1.11 | [14] 1.09 | [15] 1.03 | [16] 1.05 | [17] 0.997 | [18] 1.06 | [19] 1.03 | [20] 0.937

CS(=O)(=O)c1ccc(C(=O)C2C(=O)CCCC2=O)c([N+](=O)[O-])c1
inactive: [1] 0.965 | [2] 1 | [3] 0.97 | [4] 0.959 | [5] 1 | [6] 1.07 | [7] 1.02 | [9] 1.06 | [10] 1.04 | [11] 0.957 | [12] 1.06 | [13] 1.04 | [14] 1.07 | [15] 1.04 | [16] 1.07 | [17] 1.04 | [18] 1.04 | [19] 1.01 | [20] 1.03

CCOP(=S)(OCC)Oc1cc(C)nc(C(C)C)n1
inactive: [1] 0.987 | [2] 0.964 | [3] 0.98 | [4] 1.16 | [5] 0.981 | [6] 0.834 | [7] 0.888 | [8] 0.743 | [9] 0.904 | [10] 0.958 | [11] 1.1 | [12] 0.976 | [13] 0.912 | [14] 0.913 | [15] 0.909 | [16] 0.975 | [17] 0.969 | [18] 0.943 | [19] 1.09 | [20] 0.922

Cc1cc(C(C#N)c2ccc(Cl)cc2)c(Cl)cc1NC(=O)c1cc(I)cc(I)c1O (centres undefined)
active: [2] 0.788 | [5] 0.0129 | [6] 0.011 | [7] 0.0114 | [9] 0.631 | [10] 0.454 | [13] 0.394 | [14] 0.0126 | [15] 0.794 | [16] 0.00496 | [18] 0.729 | [19] 0.00516 | [20] 0.325
inactive: [1] 0.979 | [3] 0.96 | [4] 0.833 | [8] 0.677 | [11] 0.817 | [12] 0.725 | [17] 0.99

N#Cc1sc2c(=O)c3ccccc3c(=O)c=2sc1C#N
inactive: [1] 0.852 | [2] 0.905 | [3] 1.07 | [4] 1.09 | [8] 1.16 | [9] 1.12 | [10] 1.12 | [11] 1.06 | [12] 1.06 | [13] 1.09 | [15] 1.05 | [16] 0.709 | [17] 0.965 | [18] 1 | [19] 0.898 | [20] 0.928
active: [5] 0.649 | [6] 0.193 | [7] 0.557 | [14] 0.359

CN1COCN(Cc2cnc(Cl)s2)/C1=N\[N+](=O)[O-]
inactive: [1] 0.991 | [2] 0.983 | [3] 0.984 | [4] 1.04 | [5] 1.04 | [6] 1.02 | [7] 1.13 | [8] 0.777 | [9] 1.04 | [10] 0.963 | [11] 0.896 | [12] 1.02 | [13] 1.06 | [14] 1.02 | [15] 0.975 | [16] 0.998 | [17] 0.974 | [18] 1.01 | [19] 0.955 | [20] 0.945

CCOc1ccc(C(C)(C)COCc2cccc(Oc3ccccc3)c2)cc1
inactive: [1] 1.01 | [2] 1.02 | [3] 1.02 | [4] 1.04 | [5] 1.01 | [6] 0.801 | [7] 0.816 | [8] 1.02 | [9] 0.901 | [10] 0.979 | [11] 1.04 | [12] 1.06 | [13] 0.965 | [14] 0.785 | [15] 0.958 | [16] 0.929 | [17] 1.04 | [18] 0.881 | [19] 1.05 | [20] 0.942

CCCCc1c(C)nc(NCC)nc1OS(=O)(=O)N(C)C
inactive: [1] 0.942 | [2] 0.942 | [3] 1.04 | [4] 1.03 | [5] 0.911 | [6] 0.863 | [7] 0.926 | [8] 0.816 | [9] 0.948 | [10] 0.944 | [11] 1.04 | [12] 1.05 | [13] 0.969 | [14] 0.978 | [15] 0.904 | [16] 1.06 | [17] 1.02 | [18] 0.963 | [19] 1.09 | [20] 0.906

OC(Cn1cncn1)(c1ccc(F)cc1)c1ccccc1F (centres undefined)
inactive: [1] 0.996 | [2] 1.04 | [3] 1.01 | [4] 1.02 | [5] 0.835 | [6] 1.11 | [7] 1.04 | [8] 1.09 | [9] 1.08 | [10] 1.07 | [11] 0.819 | [12] 1.04 | [13] 1.08 | [14] 1.12 | [15] 1.07 | [16] 1.13 | [17] 0.996 | [18] 1.08 | [19] 1.05 | [20] 1.05
